Source: PubChem (several laboratories)
CYP2C9 activ = activators of human CYP2C9 | P11712 | recombinant CYP2C9, luciferin-H conversion, luminescence; hits give high values; factor 1 = untreated enzyme, 0 = blocked | activation factor at 5 µM | 1.4% of 96,000 active | AID 1024;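 active = activation factor of 2 or more for CYP2C9 at a 5 µM dose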;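 also: 0 = sulfaphenazole-blocked wells and 1 = vehicle-only wells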
Target sequence (P11712 whole entry, looked up): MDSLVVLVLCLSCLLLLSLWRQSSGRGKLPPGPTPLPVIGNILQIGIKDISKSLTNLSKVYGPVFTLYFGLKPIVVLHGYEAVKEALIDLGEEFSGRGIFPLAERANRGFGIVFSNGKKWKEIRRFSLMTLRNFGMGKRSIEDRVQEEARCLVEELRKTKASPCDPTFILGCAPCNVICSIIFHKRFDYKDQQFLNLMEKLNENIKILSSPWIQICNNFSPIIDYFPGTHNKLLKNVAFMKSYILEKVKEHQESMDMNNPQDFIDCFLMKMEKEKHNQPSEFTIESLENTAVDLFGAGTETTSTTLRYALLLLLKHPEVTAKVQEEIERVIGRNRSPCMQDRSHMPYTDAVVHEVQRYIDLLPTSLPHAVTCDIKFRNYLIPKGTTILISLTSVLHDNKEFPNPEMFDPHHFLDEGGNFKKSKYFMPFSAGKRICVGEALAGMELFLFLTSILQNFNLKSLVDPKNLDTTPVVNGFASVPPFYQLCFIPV
CYP2C19 activ = increases human CYP2C19 enzyme activity | P33261 | recombinant CYP2C19, luciferin-H EGE luminescence; hits give high values; 0 = fully inhibited enzyme, 1 = untreated enzyme | activation factor at 5 µM | 96,000 tested, under 10 active | AID 1025;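 active = activation factor of at least 2 at 5 µM in the primary screen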;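 also: 0 = wells with 2.5 mM tranylcypromine and 1 = vehicle-only wells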
CYP2C9 inh = inhibitors of human CYP2C9. inhibition, % at 5 µM. P11712. AID 777. 20% of 96,000 active. CYP2C9 Supersomes, luciferin-H conversion, luminescence;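 active = blocking of liver enzyme CYP2C9 beyond about 50% at 5 µM, limit read from the data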
Measles CPE = protection of cells from measles virus. Measles virus-infected cells, CPE protection, absorbance. protection (pct of control), % at 4 µM. 1.5% of 140,000 active; in the data active = protection mostly above about 24%, no sharp cut-off; inactive = mostly below about 26%
CYP2C19 inh = blocks human cytochrome P450 2C19. inhibition, % at 5 µM. P33261. 21% of 96,000 active. CYP2C19 Supersomes, luciferin-H EGE luminescence, 30 min;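 active = CYP2C19 inhibition above a set limit at 5 µM in the primary screen, cut at about 50% in these data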;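 also: plate controls were negative control wells for no effect and 2.5 mM tranylcypromine positive control for full effect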
The depositor's hits bear a star; x = not tested or not shown. In the library only some 22% were active in any assay of this set; here they are far more common.

SMILES	CYP2C9 activ	CYP2C19 activ	CYP2C9 inh	Measles CPE	CYP2C19 inh
Cc1ccc(NC(=O)CSCC(=O)N2c3ccccc3CCc3ccccc32)cc1	0.4	0.5	63*	3	54*
Cn1ccnc1C(=O)c1cc(=O)c2ccccc2o1	1.1	0.8	-6	3	22
COC(=O)COc1ccc(C(=O)OC)cc1	0.7	0.2	29	4	81*
CC1=C(C#N)C(c2ccoc2)C(C(=O)OCc2ccccc2)=C(N)S1 (configuration not stated)	0	0	100*	17	98*
O=C(N1CCN(c2ccccn2)CC1)N1c2ccccc2Sc2ccccc21	0.1	0.1	88*	11	90*
COc1ccc2nc(SCC(=O)N(C)C3CCCCC3)c(C#N)cc2c1	1	0.6	0	8	37
CC1(C)CC(=O)C2=C(C1)NC1=C(C(=O)c3ccccc31)C2c1ccccc1 (configuration not stated)	x	x	x	24	x
CN=C(NC1CCCCC1)c1ccc(Cl)cc1	x	x	x	16	x
COc1ccc(S(=O)(=O)N2CCCCC2)cc1	1.4	0.7	-41	13	28
COc1ccc(C(=O)/C=C/c2ccc(OC)c(COc3ccc(F)cc3)c2)cc1	0.5	0.7	52*	12	30
CCOC(=O)C1=C(CS(=O)(=O)c2ccc(F)c(C)c2)NC(=O)NC1c1ccc(O)c(O)c1 (configuration not stated)	0.9	0.3	8	6	69*
CC(C)N(C(=O)CSc1nnc(CNc2ccc(F)cc2)o1)C(C)C	x	x	x	9	x
CCOC(=O)C1(S(=O)(=O)c2ccc(Cl)cc2)CCN(Cc2ccc(C)cc2)CC1	0	0.1	99*	23	92*
Nc1nc(-c2cccc(NS(=O)(=O)c3ccccc3)c2)cs1	0	0	95*	6	99*
COc1ccc(-c2cn3ccc4ccccc4c3n2)cc1	x	x	x	22	x
Cc1sc(NC(=O)CN2CCN(c3ccccn3)CC2)c(C#N)c1C	x	x	x	5	x
CCOc1ccc(CN2CCNC(=O)C2CC(=O)OC)cc1 (configuration not stated)	1.1	1.2	-12	2	-15
CCCCN(CCCNC(=O)c1c(C)cc(=O)oc1C)c1ccccc1	0.1	0.5	90*	9	51*
COC(=O)Cc1c(C)c2ccc(OC(=O)c3ccccc3)cc2oc1=O	1.1	1	-9	14	0
CCCOc1ccc(N2C(=O)CC(N(C(=O)c3ccco3)c3ccc(OCCC)cc3)C2=O)cc1 (configuration not stated)	0.8	1	17	6	1
O=C(NC(Cc1c[nH]c2ccccc12)C(=O)NCc1ccc(F)cc1)OCc1ccccc1 (configuration not stated)	x	x	x	4	x
COc1ccc(OCC(=O)Nc2ccccc2OC)cc1	1	0.4	2	4	63*
O=C(Cc1cn2ccsc2n1)NCc1ccccc1	1.2	0.5	-22	5	46
Cn1nnnc1SCCNCc1ccccc1OCc1ccc(Cl)cc1	x	x	x	1	x
O=C1c2ccccc2S(=O)(=O)N1CCOc1ccccc1	0.5	0	50	0	98*
SMILES	CYP2C9 activ	CYP2C19 activ	CYP2C9 inh	Measles CPE	CYP2C19 inh
O=c1cc(-c2ccccc2)nc(N2CCN(Cc3ccc4c(c3)OCO4)CC2)[nH]1	0.5	0.6	48	10	38
C/C(=N\NC(=O)c1ccn[nH]1)c1cn(C)nc1C	x	x	x	29	x
COC(=O)c1cc([N+](=O)[O-])ccc1N1CCN(Cc2ccccc2)CC1	x	x	x	3	x
COC(=O)Cc1[nH]nc2c1C1(C(=O)N(Cc3ccc(Cl)cc3)c3ccccc31)C(C#N)=C(N)O2 (configuration not stated)	0.6	0.8	36	6	24
COCCOC(=O)C1=C(C)NC2=C(C(=O)CC(c3cccs3)C2)C1c1ccsc1 (configuration not stated)	0.4	0.4	60*	5	58*
COc1ccc(NC(=O)Cn2nnc(-c3ccccc3F)n2)cc1	0.9	0.8	14	49*	16
COc1ccc(C(=O)C(C)OC(=O)c2cccc(S(=O)(=O)Nc3cc(Cl)c(OC)cc3OC)c2)cc1 (configuration not stated)	x	x	x	4	x
COc1ccc(NC(=O)CN(C)CC(=O)Nc2ccccc2SC)cc1Cl	x	x	x	5	x
CCN(c1cccc(C)c1)S(=O)(=O)c1ccc2[nH]c(=O)c(=O)[nH]c2c1	0.3	0.7	69*	5	32
CCN(CC)CCNC(=O)CS(=O)Cc1nc(-c2ccc(C)cc2)oc1C (configuration not stated)	0.9	0.9	6	4	6
CC(=O)N1c2c(cc(Br)cc2S(=O)(=O)N2CCN(C(=O)c3ccco3)CC2)CC1C (configuration not stated)	x	x	x	9	x
COc1cc(NC(=O)Cn2c(-c3cncs3)nc3ccccc32)cc(OC)c1OC	0.4	0.7	56*	8	30
Cc1ccccc1OCc1nnc2n1CC(C)S2 (configuration not stated)	0.9	0.9	14	11	6
O=C(Nc1ccc(Cl)c(Cl)c1)N(CCCN1CCOCC1)Cc1cccs1	0.2	0.1	84*	1	89*
COc1ccc(OC)c(/C=N/NC(=O)CCCC(=O)Nc2cccc(Br)c2)c1	0.2	0.7	75*	4	35
COc1cc(C(=O)N2CCN(c3ncnc4sc(C)c(C)c34)CC2)cc(OC)c1OC	0.3	0.3	70*	17	73*
CCCCOc1ccc(/C=N/NC(=S)Nc2cccc(C)c2C)cc1	1.3	1.3	-31	1	-32
CC1=NOC(=O)/C1=C\c1ccc(-c2ccc(Cl)cc2Cl)o1	0.5	0.5	49	11	48
CCOC(=O)C1=C(CSc2nc3c(cc2C#N)CCC3)OC(N)=C(C#N)C1c1ccccc1 (configuration not stated)	x	x	x	5	x
CN(Cc1ccco1)C(=O)C(Cc1ccccc1)NS(=O)(=O)c1ccc2c(c1)CCC(=O)N2 (configuration not stated)	0.3	0.4	71*	8	56*
O=C(CNCCC1=CCCCC1)Nc1ccccc1N1CCCCC1	0.1	0.1	86*	3	93*
